Bioassay records (PubChem)
Compounds with a hit are over-represented: about 3.8% of the library has one in this group of screens.
Mtb hypoxia rep – reduces hypoxia-regulated biosensor signal in M. tuberculosis; M. tuberculosis hypoxia-regulated fluorescent reporter, fluorescence; fluorescence inhibition, % (concentration not given with the values); 0.1% of 300,000 active; AID 1159583; in the data active = fluorescence inhibition mostly above about 23%, no sharp cut-off; inactive = mostly below about 17%
Yp Topo-I inh – Y. pestis Topo-I inhibition via cleavage products; Y. pestis Topo-I cleavage product accumulation, plate reader; activity, % at 10 µM; 0.064% of 360,000 active; in the data active = activity above about 50%, passing the limit was not always enough
GDH-TPI inh – inhibits GDH-TPI coupling enzymes, artifact for Mtb FBA screen | 1.2% of 360,000 active | inhibition, % at 4.8 µM | GDH-TPI coupled enzyme counterscreen, NADH absorbance; in the data active = inhibition above about 30%;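 note: 0% = DMSO wells and 100% = wells lacking the enzyme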
FBA Mtb inh – inhibits M. tuberculosis FBA enzyme. P9WQA3. purified M. tuberculosis FBA, fluorescence read-out. 2.3% of 360,000 active. AID 588726. inhibition, % at 1 µM; in the data active = inhibition above about 27%;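 note: 0% = vehicle and 100% = reference inhibitor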
Target sequence (P9WQA3 whole entry, looked up): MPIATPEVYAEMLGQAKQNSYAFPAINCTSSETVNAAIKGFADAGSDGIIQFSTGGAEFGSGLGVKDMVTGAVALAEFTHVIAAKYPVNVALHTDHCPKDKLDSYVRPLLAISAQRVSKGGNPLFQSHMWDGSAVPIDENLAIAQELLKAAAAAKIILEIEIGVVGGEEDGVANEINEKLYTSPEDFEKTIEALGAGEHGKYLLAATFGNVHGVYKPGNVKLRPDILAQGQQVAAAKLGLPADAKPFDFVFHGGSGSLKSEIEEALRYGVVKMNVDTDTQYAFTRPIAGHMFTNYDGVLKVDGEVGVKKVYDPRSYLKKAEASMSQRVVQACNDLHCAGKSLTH
PrP UTR inh – suppresses PrP 5' UTR mRNA reporter expression. cell-based PrP 5' UTR mRNA reporter, plate reader. 0.35% of 340,000 active. inhibition, % (concentration not given with the values); in the data active = inhibition above about 52%; note: 0 = median of the neutral control wells
PrPC TRFRET – inhibitors of human cell surface prion protein PrPC; P04156; TR-FRET read-out; inhibition, % at 13.8 µM; 0.43% of 370,000 active; AID 720596; in the data active = inhibition above about 24%; note: 0% = median of the test wells and 100% = reference compound wells
Starred values were filed as active, the others as inactive; · = no result given; + = active, no number.

SMILES	Mtb hypoxia rep	Yp Topo-I inh	GDH-TPI inh	FBA Mtb inh	PrP UTR inh	PrPC TRFRET
O=C1C=C(c2ccc(Cl)c(C(F)(F)F)c2)CC(c2ccc(F)cc2)C1 (stereo unspecified)	1	·	·	·	·	·
CCc1nc(Nc2cccc(O)c2)c2oc3ccccc3c2n1	-5	-24	31*	4	7	·
Nc1nc(F)nc2c1ncn2[C@@H]1O[C@H](CO)[C@@H](O)[C@@H]1O	·	3	-14	1	-33	2
Cc1cc(C)[n+](-c2ccc(F)cc2)c2[nH]c(=O)[nH]c(=O)c12	5	-2	19	+	-4	-2
CCCCCCOc1ccc(N2C(=O)CC(S/C(N)=N/N=C(\C)c3cccs3)C2=O)cc1 (stereo unspecified)	·	63*	14	-9	-25	0
COc1ccc(CCNC(=O)c2cnc3scc(C)n3c2=O)cc1OC	11	4	33*	5	-42	9
CCc1n[nH]c(=S)n1N=Cc1c(C)nn(-c2ccccc2)c1Cl	-6	·	·	·	·	·
CC(C)CC1NC(=O)C(Cc2ccc(O)cc2)NC(=O)C(CCC(N)=O)NC(=O)c2cc([N+](=O)[O-])cc(I)c2NCCC(C(N)=O)NC1=O (stereo unspecified)	1	·	·	·	·	·
CCOc1ccc(-c2c(C(=O)NN=CC3CC=CCC3)nnn2-c2nonc2N)cc1 (stereo unspecified)	18	·	·	·	·	·
CC(C)CC(NC(=O)c1nc[nH]c1C(=O)NCCCCCNC(=O)OC(C)(C)C)C(=O)OC(C)(C)C (stereo unspecified)	-10	·	·	·	·	·
Cn1cc(C(=O)N/N=C/C=C/c2ccccc2)ccc1=O	·	-3	40*	-4	-19	-15
O=C(O)c1ccc(-n2cccc2/C=C2/NC(=O)N(c3cccc(Cl)c3)C2=O)cc1	9	-2	8	2	-5	2
COCCNC(=S)NN=Cc1ccc(OCc2ccc(C(=O)OC)cc2)cc1	-3	·	·	·	·	·
Cn1c(=O)c2cc(NC(=O)CCc3cccnc3)ccc2n1Cc1cccc(C(F)(F)F)c1	·	8	5	141*	·	7
CCC(C)C1CN=C(N)N1CCc1cccc2ccccc12 (stereo unspecified)	-7	·	·	·	·	·
CC1(C)Cc2[nH]c(=O)c(C#N)cc2CS1	17	-3	9	11	-14	11
CC1(C(=O)NN=Cc2ccc([N+](=O)[O-])o2)CC1(Br)Br (stereo unspecified)	1	·	·	·	·	·
Cc1c(CC(=O)NCCCC(=O)O)c(=O)oc2cc3c(cc12)CCC(C)(C)O3	-5	2	26	+	0	5
O=C(c1ccccc1)c1cnc(Nc2ccccc2Cl)s1	1	21	31*	1	-65	·
O=[N+]([O-])c1ccc(-c2ccc(/C=N/c3c(-c4ccco4)nc4ccccn34)o2)cc1	·	-5	49*	6	-31	-28
O=C(OCC(=O)N1CCCC1)c1cc(Cl)ccc1Cl	21	8	16	-5	-18	-4
COCc1cc(C)nc(N2CCCCC2)c1C#N	15	-4	-3	11	-12	6
Cc1nc2ccccn2c(=O)c1NC(=O)c1cccc2ccccc12	-6	5	31*	0	-18	-13
Cc1ccc2nc(-c3ccc(N)cc3)sc2c1	6	0	25	+	23	10
N/C(=N\N=C\c1cccs1)SC1CC(=O)N(c2ccc(Br)cc2)C1=O (stereo unspecified)	·	5	32*	-1	1	8
SMILES	Mtb hypoxia rep	Yp Topo-I inh	GDH-TPI inh	FBA Mtb inh	PrP UTR inh	PrPC TRFRET
COc1ccccc1N1CCN(C(=O)c2cc3c(s2)-c2ccccc2OC3)CC1	10	4	13	8	-23	-3
O=C(O)c1ccc(/C=N/NC(=O)c2cc3ccccc3cc2O)cc1	·	-3	41*	-8	-25	-8
Cc1cc(C)nc(SC(C)C(=O)NN=Cc2cccs2)n1 (stereo unspecified)	7	·	·	·	·	·
Cc1ccc(-c2csc(/C(C#N)=C(\O)CN3CCN(C(=O)c4ccco4)CC3)n2)cc1	·	4	31*	0	-16	-2
COc1ccc(COc2cccnc2N)cc1	2	-14	12	1	-27	4
COc1cccc(-n2c([S-])c(C(=O)Nc3ccc(S(=O)(=O)N4CCOCC4)cc3)[n+]3cc(C(N)=O)ccc23)c1	5	1	31*	-3	0	-5
